Screening results as filed in PubChem BioAssay.
MIN6 prolif: inducers of MIN6 beta-cell proliferation, primary screen, ATP luminescence, uHTS | MIN6 cells proliferation, ATPlite luminescence, 48 h; cells starved in 0.2% serum; 100% = growth in 10% serum | proliferation, % at 10 µM | 330,000 compounds, 0.29% hits | AID 2380, 2010;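 active means compounds whose signal lies at least 3.5 SD above the mean of all wells on their plate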;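 further: 0% = DMSO-treated cells in low-serum medium and 100% = 10% serum control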
HTR5A inv ctr: HTR5A inverse agonists in luminescence cell assay, primary screen, counter-screen for OPRM1-OPRD1 heterodimer inverse agonist project, full-deck HTS; 5-hydroxytryptamine receptor 5A (Homo sapiens), P47898; HTR5A cell line, inverse agonism; inhibition, % at 9.3 µM; 340,000 compounds, 0.083% hits; in the data active means inhibition mostly above about 23%, no sharp cut-off; inactive means mostly below about 18%;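 further: 0% = cells with DMSO and 100% = no-cell wells with DMSO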
Target sequence (P47898 whole entry, looked up): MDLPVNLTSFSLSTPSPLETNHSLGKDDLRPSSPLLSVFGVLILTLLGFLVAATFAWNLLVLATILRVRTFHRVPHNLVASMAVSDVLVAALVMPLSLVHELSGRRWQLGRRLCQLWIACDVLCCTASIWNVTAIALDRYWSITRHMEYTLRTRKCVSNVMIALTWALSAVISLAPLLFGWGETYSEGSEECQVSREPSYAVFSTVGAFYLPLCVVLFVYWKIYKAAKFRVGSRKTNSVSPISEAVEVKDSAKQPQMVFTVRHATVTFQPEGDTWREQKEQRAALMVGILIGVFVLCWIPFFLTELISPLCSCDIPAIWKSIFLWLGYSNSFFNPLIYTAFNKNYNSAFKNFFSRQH
MOR-DOR ag: agonists of OPRM1-OPRD1 heterodimerization, primary screen, cell-based, luminescence | 340,000 compounds, 0.3% hits | activation, % at 9.3 µM | cells | AID 504326, 2011 | Mu-type opioid receptor (Homo sapiens) + Delta-type opioid receptor (Homo sapiens), …; in the data active means activation above about 18%;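 further: 0% = vehicle-treated cells and 100% = reference agonist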
MOR-DOR inv ag: inverse agonists of MOR-DOR heterodimerization, primary screen, cell-based, luminescence; cell-based MOR-DOR heterodimer luminescence, inverse agonism; AID 504357, 2011; 340,000 compounds, 0.21% hits; inhibition, % at 9.3 µM; Mu-type opioid receptor (Homo sapiens) + Delta-type opioid receptor (Homo sapiens), …; in the data active means inhibition above about 22%, passing the limit was not always enough;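 further: 0% = cells with DMSO and 100% = wells without cells with DMSO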
HTR5A ag ctr: HTR5A agonists in luminescence cell assay, primary screen, counter-screen for OPRM1-OPRD1 heterodimer agonist project, full-deck HTS | 5-hydroxytryptamine receptor 5A (Homo sapiens), P47898 | cell-based | activation, % at 9.3 µM | 340,000 compounds, 0.61% hits; in the data active means activation mostly above about 9.5%, no sharp cut-off; inactive means mostly below about 7.6%;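 further: 0% = cells with vehicle only and 100% = reference agonist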
V-ATPase pH: regulators of yeast V-ATPase proton pumping, primary screen, pHLuorin cytosolic pH fluorescence; S. cerevisiae; response, % at 10 µM; 350,000 compounds, 0.37% hits; AID 504577, 2011; in the data active means response mostly above about 7.3%, no sharp cut-off; inactive means mostly below about 5.4%; further: actives read high
Starred values were filed as active, the others as inactive. This is a sample that favours compounds with a hit; in the whole collection about 1.7% have one here.

`CCOC(=O)Cn1cnc([N+](=O)[O-])n1` gave MIN6 prolif 1, HTR5A inv ctr -19, MOR-DOR ag 0, MOR-DOR inv ag -3, HTR5A ag ctr 7 and V-ATPase pH 0.
`CCN(CC)CCn1c2ccccc2c2nc3ccc([N+](=O)[O-])cc3cc21` gave MIN6 prolif -4 and V-ATPase pH 2.
Screening CCC(C)[C@@H](NC(=O)OC(C)(C)C)c1nnc(S(=O)(=O)Cc2cccc(C)c2)o1 (stereo partly drawn) returned HTR5A inv ctr 3, MOR-DOR ag -1, MOR-DOR inv ag 4, HTR5A ag ctr 14* and V-ATPase pH 3.
`CC1(C)CC(N=c2cc(-c3ccccc3)oc3ccc(Cl)cc23)CC(C)(C)N1` gave HTR5A inv ctr -41, MOR-DOR ag 11, MOR-DOR inv ag -58, HTR5A ag ctr 14* and V-ATPase pH -2.
Screening CN(C)c1cccc(NC(=O)CCc2ccccc2)c1 returned MIN6 prolif -4, HTR5A inv ctr -29, MOR-DOR ag 16, MOR-DOR inv ag -67, HTR5A ag ctr 5 and V-ATPase pH -1.
`CCOC(=O)c1c(CSc2ccc(CC)cc2)oc2ccc(O)c(CN(C)C)c12` gave MIN6 prolif -7, HTR5A inv ctr -25, MOR-DOR ag 6, MOR-DOR inv ag -35, HTR5A ag ctr 6 and V-ATPase pH 7.6*.
`COc1ccc(Nc2nc(Nc3ccc(OC)cc3)nc(-n3[nH]c(=O)c(C)c3C)n2)cc1` gave MIN6 prolif -4, HTR5A inv ctr 43*, MOR-DOR ag -3, MOR-DOR inv ag 17, HTR5A ag ctr -3 and V-ATPase pH 1.
`O=C(NC1CCCCC1)C(c1ccccn1)N(C(=O)c1csnn1)C1CCCCC1` (stereo not drawn) gave MIN6 prolif -1, HTR5A inv ctr -1, MOR-DOR ag -3, MOR-DOR inv ag 17, HTR5A ag ctr 0 and V-ATPase pH -2.
For CSc1cnn(Cc2ccccc2)c(=O)c1SCc1ccccc1 the results were HTR5A inv ctr 10, MOR-DOR ag 0, MOR-DOR inv ag 2, HTR5A ag ctr -4 and V-ATPase pH -2.
`O=C1c2[nH]nc(-c3ccccc3O)c2C(c2cccc(Cl)c2)N1Cc1ccco1` (stereo not drawn) gave MIN6 prolif -6, HTR5A inv ctr -37, MOR-DOR ag 14, MOR-DOR inv ag -65, HTR5A ag ctr 14* and V-ATPase pH 2.
`CCOc1ccccc1N(CC(=O)Nc1ccc(OC)c(OC)c1)S(=O)(=O)c1ccccc1` gave MIN6 prolif 1, HTR5A inv ctr 2, MOR-DOR ag -3, MOR-DOR inv ag 16, HTR5A ag ctr -1 and V-ATPase pH 3.
Screening COc1cc(NC(=O)c2cccc3c2C(=O)N(C2CCCCC2)C3)cc(OC)c1OC returned MIN6 prolif -3, HTR5A inv ctr -17, MOR-DOR ag -1, MOR-DOR inv ag 6, HTR5A ag ctr 11* and V-ATPase pH -3.
Screening O=C(Cc1ccc(F)cc1)Nc1ccccc1Sc1ccccc1 returned MIN6 prolif 0, HTR5A inv ctr 4, MOR-DOR ag 4, MOR-DOR inv ag -26, HTR5A ag ctr -1 and V-ATPase pH 16*.
O=C(NNc1ccc([N+](=O)[O-])cc1)Nc1ccccc1 was read as MIN6 prolif 0, HTR5A inv ctr -8, MOR-DOR ag -2, MOR-DOR inv ag 8, HTR5A ag ctr -2 and V-ATPase pH -1.
COc1ccccc1N(CC(=O)NCc1ccco1)S(C)(=O)=O was read as MIN6 prolif -2, HTR5A inv ctr -8, MOR-DOR ag -2, MOR-DOR inv ag 9, HTR5A ag ctr 3 and V-ATPase pH -1.
Screening O=C(/C=C\c1ccccc1)NCC(=O)N/N=C/c1ccc(O)cc1O returned MIN6 prolif -2, HTR5A inv ctr 2, MOR-DOR ag 0, MOR-DOR inv ag -1, HTR5A ag ctr -1 and V-ATPase pH 12*.
C=CCn1c(SCC(=O)Nc2ccc(-c3nc4ccc(C)cc4s3)cc2)nnc1-c1ccccc1 was read as HTR5A inv ctr 16, MOR-DOR ag 20*, MOR-DOR inv ag -105, HTR5A ag ctr 6 and V-ATPase pH -2.
Cc1ccc(C)c(Cn2cnc3c(nnn3-c3ccc(F)cc3)c2=O)c1 was read as MIN6 prolif -2, HTR5A inv ctr -26, MOR-DOR ag 6, MOR-DOR inv ag -32, HTR5A ag ctr 10* and V-ATPase pH 7.
CCOC(=O)C1(CCOc2ccccc2)CCN(Cc2ccc(CO)o2)CC1 was read as MIN6 prolif -2, HTR5A inv ctr 6, MOR-DOR ag 3, MOR-DOR inv ag -20, HTR5A ag ctr -2 and V-ATPase pH -3.
Screening CCc1ccccc1NC(=O)CNC(=O)CCC(=O)c1cc(C)sc1C returned V-ATPase pH 1.
For CCCc1nc2ccccc2c(C(=O)OCC(=O)N2CCc3ccccc32)c1CC the results were MIN6 prolif -5, HTR5A inv ctr -5, MOR-DOR ag 1, MOR-DOR inv ag -7, HTR5A ag ctr 2 and V-ATPase pH 0.
COC(=O)C1=C(C)N(Cc2ccccc2)C(=NCc2ccccc2)N[C@H]1c1cccc(C(F)(F)F)c1 was read as MIN6 prolif -6, HTR5A inv ctr -76, MOR-DOR ag 15, MOR-DOR inv ag -83, HTR5A ag ctr 13* and V-ATPase pH 4.
For COc1ccc(C(C)C)cc1S(=O)(=O)NC1CCCC1 the results were MIN6 prolif 2, HTR5A inv ctr 10, MOR-DOR ag -1, MOR-DOR inv ag 7, HTR5A ag ctr -3 and V-ATPase pH -2.
For O=C(NCC#CCOCc1ccccc1)c1ccccc1 the results were MIN6 prolif -5, HTR5A inv ctr -32, MOR-DOR ag -2, MOR-DOR inv ag 13, HTR5A ag ctr 11 and V-ATPase pH 4.
For N#CCCNS(=O)(=O)c1ccc(C(=O)OCC2CCCCC2)cc1 the results were MIN6 prolif 1, HTR5A inv ctr 1, MOR-DOR ag 7, MOR-DOR inv ag -60, HTR5A ag ctr 12* and V-ATPase pH 0.
`COc1ccc(CCNC(=O)CCc2nc3ccccc3[nH]2)cc1OC` gave MIN6 prolif 2, HTR5A inv ctr -1, MOR-DOR ag 1, MOR-DOR inv ag -4, HTR5A ag ctr -4 and V-ATPase pH 14*.
Fc1ccc(Br)cc1C1C=C(c2ccc(Br)s2)Nc2ncnn21 (stereo not drawn) was read as MIN6 prolif -1, HTR5A inv ctr 1, MOR-DOR ag 0, MOR-DOR inv ag 1, HTR5A ag ctr 17* and V-ATPase pH 3.
CCCCCCCN(C(=O)CCl)c1cccc(C)c1 was read as MIN6 prolif -6, HTR5A inv ctr -129, MOR-DOR ag 79*, MOR-DOR inv ag -426, HTR5A ag ctr 84* and V-ATPase pH -3.
